The target of this experiment is ETV1 (Homo sapiens, UniProt P50549 1-477). The experiment is described as follows: DAPPL (digital affinity profiling via proximity ligation, sequencing); 10 mM Tris-HCl pH 7.5, 50 mM NaCl, 1 mM DTT, 4% glycerol, room temperature, 30 min; GST-TFs on glutathione beads, 16-mer random dsDNA library, 0.1% formaldehyde crosslink after washing; high values mean tight binding. The settings on record: protein: recombinant; tags: N-terminal GST; dsDNA, one strand shown. The method in brief: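 Pools were built from human transcription factors expressed in yeast as GST fusions, captured on glutathione beads and DNA-barcoded, along with a tag-only sample. Incubation with 200 nmole of a 16-mer random double-stranded DNA library lasted 30 min at room temperature in Tris/NaCl/DTT/glycerol buffer, and was followed by washing, 0.1% formaldehyde crosslinking, proximity ligation, PCR amplification and Illumina NextSeq500 sequencing. Binding signal is the quotient of each hexamer's read frequency for a factor and its frequency for the tag-only sample.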
ETV1, sequence (P50549 whole entry, the tested form may be a part): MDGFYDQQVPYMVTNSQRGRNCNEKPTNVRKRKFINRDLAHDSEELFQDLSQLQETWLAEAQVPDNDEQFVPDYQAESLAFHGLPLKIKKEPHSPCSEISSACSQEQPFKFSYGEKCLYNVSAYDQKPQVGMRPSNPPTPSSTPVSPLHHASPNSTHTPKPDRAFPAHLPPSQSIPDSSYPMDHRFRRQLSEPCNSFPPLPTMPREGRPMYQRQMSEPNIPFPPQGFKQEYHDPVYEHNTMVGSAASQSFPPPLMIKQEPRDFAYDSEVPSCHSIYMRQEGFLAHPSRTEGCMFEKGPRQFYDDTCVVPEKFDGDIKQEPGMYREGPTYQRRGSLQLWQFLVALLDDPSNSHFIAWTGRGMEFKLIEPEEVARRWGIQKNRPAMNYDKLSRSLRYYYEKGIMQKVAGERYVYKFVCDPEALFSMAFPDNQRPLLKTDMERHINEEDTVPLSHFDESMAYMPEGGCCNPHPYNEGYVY
As to GACCTC, the binding signal is 1.38 fold enrichment (6-mer frequency, TF over GST control). Next, CGTTCC: 1.47 fold enrichment (6-mer frequency, TF over GST control); ACTGGC: 1.11 fold enrichment (6-mer frequency, TF over GST control); ATGGAC: 1.18 fold enrichment (6-mer frequency, TF over GST control). Take CAATTG: the binding signal is 1.17 fold enrichment (6-mer frequency, TF over GST control). As for TGCCGA, the binding signal is 1.14 fold enrichment (6-mer frequency, TF over GST control). For the sequence ACTCAC, the binding signal was 1.15 fold enrichment (6-mer frequency, TF over GST control). In the case of GCCTCA, the binding signal is 1.13 fold enrichment (6-mer frequency, TF over GST control). In the case of CGACCC, the binding signal was 1.23 fold enrichment (6-mer frequency, TF over GST control). Next, CCACGC: 1.24 fold enrichment (6-mer frequency, TF over GST control); TGTTCA: 1.21 fold enrichment (6-mer frequency, TF over GST control). Consider GAAAAA, for which the binding signal is 1.09 fold enrichment (6-mer frequency, TF over GST control).

Regarding TGTACA, the binding signal was 1.15 fold enrichment (6-mer frequency, TF over GST control). Then CGTCCT, with 1.24 fold enrichment (6-mer frequency, TF over GST control).

For GAAGCA, the binding signal was 1.41 fold enrichment (6-mer frequency, TF over GST control). Regarding ACTGCC, the binding signal was 1.3 fold enrichment (6-mer frequency, TF over GST control). As for TGCGTA, the binding signal is 1.24 fold enrichment (6-mer frequency, TF over GST control).

With CGCGTC, the binding signal is 1.22 fold enrichment (6-mer frequency, TF over GST control). Then CCGACA, with 1.28 fold enrichment (6-mer frequency, TF over GST control); and GCGTTC, with 1.28 fold enrichment (6-mer frequency, TF over GST control); and GTACAT, with 1.24 fold enrichment (6-mer frequency, TF over GST control). Next, CGACAT: 1.37 fold enrichment (6-mer frequency, TF over GST control); CCTGCA: 1.28 fold enrichment (6-mer frequency, TF over GST control); TGCAAC: 1.4 fold enrichment (6-mer frequency, TF over GST control). Take TGCCCC: the binding signal was 1.19 fold enrichment (6-mer frequency, TF over GST control).

With TGACAT, the binding signal was 1.23 fold enrichment (6-mer frequency, TF over GST control).

With CCGTAC, the binding signal is 1.34 fold enrichment (6-mer frequency, TF over GST control). Take TGAAAC: the binding signal was 1.27 fold enrichment (6-mer frequency, TF over GST control). Then ACTGCG, with 1.27 fold enrichment (6-mer frequency, TF over GST control). Turning to CCCTCA, the binding signal is 1.19 fold enrichment (6-mer frequency, TF over GST control).

For TGACCA, the binding signal was 1.21 fold enrichment (6-mer frequency, TF over GST control). With TCTGAC, the binding signal is 1.3 fold enrichment (6-mer frequency, TF over GST control). With ACGAAC, the binding signal is 1.09 fold enrichment (6-mer frequency, TF over GST control). GAAGTT: the binding signal is 1.63 fold enrichment (6-mer frequency, TF over GST control). With CCGGCA, the binding signal was 1.46 fold enrichment (6-mer frequency, TF over GST control). With ACCGTC, the binding signal is 1.19 fold enrichment (6-mer frequency, TF over GST control).

Consider CTGCCA, for which the binding signal is 1.17 fold enrichment (6-mer frequency, TF over GST control).

Regarding GTCTCT, the binding signal was 1.27 fold enrichment (6-mer frequency, TF over GST control).

Take GAAACT: the binding signal was 1.27 fold enrichment (6-mer frequency, TF over GST control).

For the origin of these results see article PMC7862700, “An all-to-all approach to the identification of sequence-specific readers for epigenetic DNA modifications on cytosine”.
